Results on 40 molecules are retold here after PubChem BioAssay (NCATS).

Records with an inconclusive call do not appear. Entries that show only a call come without a potency. Values without a mark were called inactive. The source made the active and inactive calls. The call rests on the fitted dose curve; in most records, active means well fitted activation curve with a large enough effect; inconclusive means small, poorly fitted or top-dose-only effect, or another doubt; inactive means no such curve, though single readings can be large or run the other way.

This assay concerns the target Rap guanine nucleotide exchange factor 3 (Homo sapiens) (UniProt O95398). Description: Counterscreen qHTS for agonist of cAMP-regulated guanine nucleotide exchange factor 3 (EPAC1) (AID 1645889). Further: nearly all actives have a fitted effect of over 40% in size. The note with it: EPAC1 Rap1B-BODIPY-GDP exchange, fluorescence; series mostly up to 154 µM. Put shortly:
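Rap1B–BODIPY-GDP (250 nM) with 50 uM GDP; compounds pin-transferred to 9.74 nM–152 uM final (activator) or from 7.32 nM upwards (inhibitor). Fluorescence Ex/Em 480/540 nm read at 5 and 30 min, then after adding cAMP or buffer, at room temperature.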
In general terms: A counterscreen serves to expose hits that act by an unwanted route or on another target.
As to `CCCCCC(=O)N1c2ccccc2C(C)(c2ccccc2)CC1(C)C` (stereo not given), the Potency entry was “inactive”. `CCCCn1c(CNC(=O)C23CC4CC(CC(C4)C2)C3)nnc1SCC(=O)Nc1nnc(C)s1`: the activation was 1.72% [at 30.8 µM]. The same measure, in the same setting: to `O=S(=O)(c1ccc2nc(-c3ccco3)c(-c3ccco3)nc2c1)N1CCOCC1` belongs 21.3% [at 30.8 µM].

As for `CC(C)(C)Cc1c(-c2ccco2)nc2ccc(Cl)cn12`, the activation was 3.65% [at 30.8 µM].

For the molecule `CC1CN(C(=O)c2ccc(-c3cccc(C(F)(F)F)c3)o2)CC(C)O1` (stereo not given), the activation was 1.55% [at 30.8 µM]. In the case of `O=C(CSc1nccn1Cc1ccc(Cl)cc1)Nc1ccc2c(c1)OCO2`, the Potency entry was “inactive”.

For the molecule `FC(F)(F)c1cccc(CN2CCC(c3cc(-c4cccs4)n[nH]3)CC2)c1`, the Potency result was “inactive”.

With `O=C(COC(=O)c1cccc(NS(=O)(=O)c2ccc(F)c(F)c2)c1)NC(=O)NC1CCCC1`, the Potency entry was “inactive”. For the molecule `O=C(NCc1ccc(OC(F)(F)F)cc1)C1CC(c2ccccc2C(F)(F)F)=NO1` (stereo not given), the activation was 3.19% [at 30.8 µM].

For the molecule `Cc1cc2c(cc1C)C(c1ccccc1OC(C)C)CC(=O)N2` (stereo not given), the Potency result was “inactive”. As for `CCN(Cc1ccccc1)S(=O)(=O)c1cc2c3c(c1)CCN3C(=O)CC2`, the activation is -5.83% [at 30.8 µM]. For `O=C(O)CCCC(=O)N1CCN(c2nc(-c3ccccc3Cl)c3cc(Br)ccc3n2)CC1`, the Potency result was “inactive”.

Consider `COCc1nc2ccccc2n1Cc1ccc(C(C)(C)C)cc1`, for which the Potency result was “inactive”.

On to `CC(C)(C)c1ccc(C(=O)N2CCCC(c3nc4c(nnn4Cc4cccc(F)c4)c(=O)[nH]3)C2)cc1` (stereo not given), for which the Potency result was “inactive”. On the same count and under the same terms, to `Nc1cc(OC(=O)c2cccs2)nn1S(=O)(=O)c1ccc(F)cc1` belongs “inactive”; to `CC(C)CCNC(=O)c1onc(CSc2ccccn2)c1C(=O)NCCC(C)C`, “inactive”. For the molecule `NC(CSC(c1ccccc1)(c1ccccc1)c1cccc2ccccc12)C(=O)O` (stereo not given), the activation was 5.6% [at 30.8 µM]. Consider `COc1ccc(N2C(=O)CSC23C(=O)N(Cc2cccc(C(F)(F)F)c2)c2ccccc23)cc1` (stereo not given), for which the Potency entry was “inactive”. For `CC1=CCC[C@@H]2[C@@](C)(CC/C(C)=C/C(=O)O)[C@H](C)CC[C@@]12C`, the activation was 10.7% [at 30.8 µM].

For the molecule `CC1Sc2ccc(C#N)cc2N(Cc2cccc(C(F)(F)F)c2)C1=O` (stereo not given), the Potency result is “inactive”. On to `C/C(=N\NS(=O)(=O)c1ccc(C(C)(C)C)cc1)c1ccccc1`, for which the activation is 25% [at 30.8 µM]. `O=C(O)CN1C(=O)/C(=C\c2ccccc2OCc2ccc(Cl)cc2)SC1=S`: the Potency result was “inactive”. Still for that read-out and setting: to `C=CCNC(=O)c1oc2ccc(S(=O)(=O)N(CC)CC)cc2c1C` belongs “inactive”. `Nc1ccc(N2CCCCC2)c2nonc12`: the activation is 6.94% [at 30.8 µM]. As to `O=C(O)c1cccc(Nc2ccc([N+](=O)[O-])c3nonc23)c1`, the Potency result was “inactive”.

`CCCc1[nH]c2ccc(C(=O)OC)cc2c1CCC`: the Potency entry is “inactive”.

Consider `COc1ccc(C2CC(=O)c3c(O)cc(O)cc3O2)c(CC=C(C)C)c1OC` (stereo not given), for which the Potency entry is “inactive”. For `C=CC(C)N1C(=O)S/C(=C\c2ccc(N3CCOCC3)cc2C)C1=O` (stereo not given), the Potency result is “inactive”. Same read-out and setting: to `CC(C)(C)OC(=O)N1CCC(c2c(C(=O)NCCN3CCC(Cc4ccccc4)CC3)cnn2-c2cccc(Cl)c2)CC1` belongs “inactive”; to `CCCCOC(=O)C1=C(C)Nc2nnnn2C1c1ccccc1Cl` (stereo not given), “inactive”. Take `CCCC(=O)NC(c1ccc(C)cc1)c1ccc2cccnc2c1O` (stereo not given): the activation is 7.43% [at 30.8 µM]. On to `CCc1ccc2c(c1)NC(=O)C2(C)Cc1ccc(C(F)(F)F)o1` (stereo not given), for which the Potency result was “inactive”. Turning to `Cc1ccc(NS(=O)(=O)c2cccc(C(=O)OCC(=O)NCc3ccco3)c2)cc1`, the Potency result is “inactive”. Turning to `CCc1nc2ccc(C(=O)Nc3ccc(NC(C)=O)cc3)cn2c1N(C)CCC(C)C`, the Potency result is “inactive”. For the molecule `CC(C)C(=O)Nc1nc2c(s1)CC(C(C)(C)C)CC2` (stereo not given), the Potency result was “inactive”. Still for that read-out and setting: to `CCC(C)(C)c1ccc(OCC(=O)N(C)C)c(C(C)(C)CC)c1` belongs “inactive”; to `C[C@H](CO)N1C[C@H](C)[C@@H](CN(C)Cc2ccc(Cl)c(Cl)c2)Oc2c(NC(=O)CCC(F)(F)F)cccc2C1=O`, “inactive”; to `C/C=C/C(=O)Nc1cccc(C2=NOC3(C2)C[C@@H](C(N)=O)N(C(=O)/C(C)=C/C)C3)c1` (stereo not given in full), “inactive”. Turning to `Cc1ccnc(NC(=O)C2CCN(S(=O)(=O)c3cccc(C(F)(F)F)c3)CC2)c1`, the Potency result was “inactive”. Take `CCC/C=C/c1ccc(CN2C(CC(C)C)C(=O)N(Cc3cn(Cc4ccco4)nn3)CCS2(=O)=O)cc1` (stereo not given): the Potency entry is “inactive”.
